PI4K2A inh = PI4K2A (human) kinase inhibition; Q9BTU6; purified PI4K2A, ADP-Glo luminescence, 1 h; hits give low values; activity change, negative = inhibition, % at 76.9 µM; 420,000 tested, 0.13% active; AID 1346378; in the data active means activity change below about -50%; inconclusive means mostly about -30% to -49%;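 further: -100% = wells without enzyme as full effect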
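ADP-Glo luminescence measured ADP generated by PI4K2A enzyme (4 ug/mL before mixing) with 1.2 mM PI substrate (pre-mix) and 300 microM ATP (pre-mix). Tris pH7.5 buffer with MgCl2, Triton X-100; 1 h reaction at ambient temperature.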
PGK inhibitor = inhibitors of T. brucei phosphoglycerate kinase. P07378. Potency, µM (titrated, usually from 57.5 µM), for inactives: at the highest dose activity change, negative = inhibition, usual class: inhibitors. PGK/GAPDH coupled, Kinase-Glo luminescence, 60 min. 380,000 tested, 0.043% active; further: potency means the concentration at half of the fitted maximal effect; nearly all actives have a fitted effect of over 60% in size
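Recombinant glycosomal PGK reaction used 1,3-bisphosphoglycerate generated in-well by GAPDH (100nM final) in 100mM TEA pH 7.6, 5mM MgCl2, 0.01% Tween-20. After 60 minutes at room temperature, ATP was read by Kinase-Glo Plus luminescence end-point.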
PI5P4Ka inh = blocks human PI5P4K alpha kinase activity; max response, %; PI5P4Kalpha enzyme, ADP-Glo luminescence, 60 min; hits give low values; P48426; 330,000 tested, 1.2% active; AID 652105; active means max response of -50% or lower; inconclusive means between -30% and -50%; inactive means -30% or higher; further: value at the top dose of about 77 µM
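Reactions run in 0.038 M HEPES pH 7.4, 0.28 mM EGTA, 0.1% CHAPS and 5% DMSO, with PI5P4Kalpha, substrate, compound and 5 microM ATP final, one hour at room temperature. Readout is ADP-Glo luminescence.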
Pin1 inh = inhibitors of human Pin1; Q13526; Pin1 FP peptide displacement, HiFluor488, 10 min; Potency, µM (series often up to 115 µM), for inactives: top-dose activity, negative = inhibition, most hits filed as inhibitors; 390,000 tested, 0.009% active; AID 504891; active means well fitted inhibition curve with a large enough effect in the polarisation, with a control signal flat, not every such curve was filed as active; inconclusive means small, poorly fitted or top-dose-only effect, or effect the other way, or a change in a side signal; inactive means no such curve, though single readings can be large or run the other way; the % refers to the polarisation; further: potency means the concentration at half of the fitted maximal effect
Target sequence (Q13526 whole entry, looked up): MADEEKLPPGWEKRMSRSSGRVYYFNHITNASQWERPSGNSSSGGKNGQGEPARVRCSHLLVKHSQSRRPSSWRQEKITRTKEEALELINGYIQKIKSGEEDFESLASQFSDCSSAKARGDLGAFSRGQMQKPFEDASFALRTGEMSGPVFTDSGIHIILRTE
Tb PFK block = T. brucei PFK enzyme inhibition; 330,000 tested, 0.17% active; AID 485367; T. brucei PFK, ADP-Glo luminescence; Potency, µM (top dose mostly 57.5 µM), for the others: at the top dose activity, negative = inhibition, hits mostly inhibitors; O15648;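 further: potency means the concentration at half of the fitted maximal effect; 0% = uninhibited 1x PFK enzyme wells and -100% = no-enzyme wells; nearly all actives have a fitted effect of over 60% in size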
Target sequence (O15648 whole entry, looked up): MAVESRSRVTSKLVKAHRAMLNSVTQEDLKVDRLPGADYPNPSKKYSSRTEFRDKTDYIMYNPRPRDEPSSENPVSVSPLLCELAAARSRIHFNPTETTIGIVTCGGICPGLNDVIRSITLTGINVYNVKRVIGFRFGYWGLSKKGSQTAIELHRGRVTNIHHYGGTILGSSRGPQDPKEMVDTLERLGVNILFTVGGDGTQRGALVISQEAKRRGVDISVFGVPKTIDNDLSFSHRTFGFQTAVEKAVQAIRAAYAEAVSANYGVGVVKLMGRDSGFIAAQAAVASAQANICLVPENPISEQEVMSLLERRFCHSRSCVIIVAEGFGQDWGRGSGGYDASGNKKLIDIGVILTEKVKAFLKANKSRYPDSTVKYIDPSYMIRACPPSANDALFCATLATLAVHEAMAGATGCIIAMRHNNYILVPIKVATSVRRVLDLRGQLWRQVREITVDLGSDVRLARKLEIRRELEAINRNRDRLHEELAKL
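Activity is normalized to no-enzyme wells (full inhibition) and 1.25 nM enzyme wells (no inhibition). Reaction: 0.5 mM F6P, 0.1 mM ATP, 45 min RT, ADP-Glo luminescence; concentration-response curves fitted and classed by quality.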
An asterisk follows results filed as active; i = inactive; ? = inconclusive; nt = not tested or not shown. This excerpt belongs to a sample that is enriched for hits. Unless noted, the call rests on the fitted dose curve; in most records, active means well fitted curve in the direction sought with a large enough effect; inconclusive means small, poorly fitted or top-dose-only effect, or another doubt; inactive means no such curve, though single readings can be large; an effect the other way counts as inactive or inconclusive. Unless noted, on the % scale 0 is the no-effect control and ±100 the full control effect.

SMILES | PI4K2A inh | PGK inhibitor | PI5P4Ka inh | Pin1 inh | Tb PFK block
Cc1ccc(N=Nc2c(O)ccc3n[nH]nc23)cc1 | -4 | -5% | -60* | 13% | 3%
COc1ccc(NC(=O)c2cc(-c3ccc(C)o3)nc3ccccc23)c(OC)c1 | -1 | -10% | -27 | 10% | nt
CC(C)n1cc([C@@H]2C[C@H]3CN(Cc4cccc(Cl)c4)C(=O)[C@]34CCCN24)cn1 | -4 | -5% | 8 | 8% | 0%
Nc1ccc(-c2nc3nc(N)nc(N)c3nc2-c2ccc(N)cc2)cc1 | 13 | -5% | -51* | 3% | ?
S=c1[nH]nc(-c2ccccc2)n1/N=C/C=C/c1ccco1 | -4 | 1% | -15 | -2% | -21%
Nc1c(C(=O)O)ccc2c1C(=O)c1ccccc1C2=O | -17 | -14% | -69* | -1% | -3%
O=C(O)c1cc(NN=Nc2cccc([N+](=O)[O-])c2)cc([N+](=O)[O-])c1 | 0 | -4% | ? | -7% | 2%
Cc1cc(NC(=O)CSc2[nH]c(=O)cc(C(F)(F)F)c2C#N)no1 | 2 | 0% | -75* | -1% | -3%
COc1cc(O)c(C=NN2C(=O)CSC2=S)c(OC)c1 | 0 | 5% | -75* | nt | nt
O=C(c1ccco1)N1CCN(C(=O)c2cc(-c3ccncc3)nc3ccc(Br)cc23)CC1 | -9 | -7% | -9 | ? | nt
Nc1cccc(NC(=O)CCC(=O)NCc2ccco2)c1 | 1 | -9% | 6 | -3% | 0%
COC(=O)CCC(=O)OC1(C)C(=O)C2=COC(c3ccc(OC)cc3)=CC2=C(Br)C1=O (stereo unspecified) | ? | 16µM* | -79* | ? | -2%
CC(Sc1nc2ccc(Br)cc2[nH]1)C(=O)O (stereo unspecified) | 5 | 21% | nt | -19% | 2%
O=C1NC(=S)S/C1=C\c1ccc(SCc2ccco2)o1 | -28 | 14µM* | -99* | ? | -27%
O=[N+]([O-])c1ccc(O)c(C=Nc2ccc3c(c2)OCO3)c1 | 2 | -7% | -17 | ? | -16%
CC1(C)CCC2=C(O1)c1ccccc1C(=O)C2=O | -52* | nt | nt | nt | nt
Nc1ccc2c(c1)C(=O)c1ccc(Br)cc1-2 | 0 | i | 10 | 3% | nt
Cc1cc(C)cc(-n2ccn3cnnc3c2=O)c1 | 3 | -4% | nt | -3% | nt
O=C1C(O)=C(O)C(=O)c2ccccc21 | -50* | -10% | -6 | ? | nt
COc1ccccc1C(=O)NCC(=O)OCc1csc(-c2ccccc2)n1 | -6 | -1% | 5 | -8% | 4%
COc1ccc(OCc2ccc(-c3nc(C#N)c(NCc4cccnc4)o3)o2)cc1 | 3 | i | nt | 6% | nt
N#CC1=C2SCN(Cc3ccccc3)CN2C(=O)CC1c1ccccc1F (stereo unspecified) | -19 | 2% | -77* | 6% | -10%
COC(=O)CCC(=O)Nc1sc2c(c1C#N)CCCC2 | -2 | -7% | -6 | ? | 3%
COc1ccc(Br)cc1/C=N/n1nnnc1N | 12 | -1% | -4 | 4% | 8%
O=C1NC(=S)SC1=Cc1ccccc1Cl | -1 | -3% | -79* | 0% | nt
SMILES | PI4K2A inh | PGK inhibitor | PI5P4Ka inh | Pin1 inh | Tb PFK block
CCCCCC(=O)Nc1cccc(C2=NOC3(C2)C[C@@H](C(N)=O)N(C(=O)c2cc([N+](=O)[O-])cc([N+](=O)[O-])c2)C3)c1 (stereo partly specified) | -6 | -13% | 5 | 1% | -4%
O=C1NC(=S)S/C1=C\c1ccc(SCc2ccccc2)o1 | -4 | ? | -77* | ? | 13%
NS(=O)(=O)c1ccc(CCNC(=O)CSc2ccsc2[N+](=O)[O-])cc1 | -5 | -11% | -67* | ? | -14%
COc1ccc(/C=C2\C(=O)NC(=S)N2C(=O)c2ccc(F)cc2)cc1 | -1 | ? | -63* | ? | 11%
COc1cc(/C=C2\CCCc3c2nc2ccccc2c3C(=O)O)cc([N+](=O)[O-])c1O | -12 | -13% | -64* | ? | -6%
Cc1ccc(Nc2ncnc(N)n2)cc1 | -8 | -1% | -7 | -5% | -5%
CCOC(=O)/C(N=Nc1sc(C(=O)OCC)c(C)c1C(=O)OCC)=C(\C)O | nt | nt | nt | nt | -1%
CCN(CC)S(=O)(=O)c1ccc(N2CCOCC2)c(NC(=O)c2cccc3ccccc23)c1 | -4 | -2% | -1 | 2% | 0%
O=C(O)c1cc(=S)nc[nH]1 | -13 | 2% | -65* | 2% | nt
COc1ccc(-c2ccc(-c3nc4c(c(=O)[nH]c(=O)n4Cc4ccccc4)n3C)o2)c([N+](=O)[O-])c1 | -1 | -1% | -16 | 49% | 6%
C#CCOCCOCCOCCNc1nc(N2CCN(C(=O)CCCCCCCCCCNC(=O)Cn3cc(CCCCCN)nn3)CC2)nc(N2CCN(C(=O)CCCCCCCCCCNC(=O)Cn3cc(C[C@@H](C)O)nn3)CC2)n1 | -8 | 9% | -65* | ? | -16%
C#CCOCCOCCOCCNc1nc(N2CCN(C(=O)[C@H]([C@@H](C)CC)n3cc([C@@H](N)CO)nn3)CC2)nc(N2CCN(C(=O)[C@H]([C@@H](C)CC)n3cc([C@@H](N)CC(C)C)nn3)CC2)n1 | 0 | i | 0 | ? | -1%
COc1ccc(S(=O)(=O)Cc2ccc(C(=O)NCCCN3CCc4ccccc4C3)o2)cc1 | 2 | i | -2 | 3% | 1%
COc1cc2c(ccc3cc(OC)c(OC)c(O)c32)cc1O | -28 | 11µM* | -106* | ? | ?
O=C1Cc2ccccc2C(=O)N1 | -56* | nt | -1 | nt | nt
O=C(O)c1cc(NN=Nc2cccc(S(=O)(=O)O)c2)cc([N+](=O)[O-])c1 | -4 | -1% | -55* | 0% | -16%
COc1cc(/C=C2/C(=N)N3C(SC)=NSC3=NC2=O)ccc1OC(=O)c1ccco1 | -5 | -4% | ? | 31% | 6%
Cn1c(NC(=O)c2ccc(C(C)(C)C)cc2)cc(=O)n(C)c1=O | -7 | 2% | 0 | 6% | -2%
COc1ccc(CCNC(=O)CNC(=O)c2ccc(Br)o2)cc1OC | -3 | -7% | 2 | 11% | -14%
N#CC(=C1NC(=O)c2ccccc21)c1nc2ccccc2n1CCO | -1 | i | 1 | nt | nt
COc1ccc(-c2cc(NC=O)c3ncc(-c4ccc(OC)c(OC)c4)n3c2)cc1 | -5 | nt | -51* | nt | nt
CC(C)c1ccc(-c2nc3c([nH]2)c(=O)n(C)c(=O)n3C)cc1 | 1 | -4% | -13 | -7% | -16%
O=C1COc2ccc(C(=O)COC(=O)/C=C/c3ccc(Br)o3)cc2N1 | ? | ? | -80* | -14% | ?
COc1ccc(CCNC(=O)CCNS(=O)(=O)c2cccc3nonc23)cc1OC | 11 | i | nt | 0% | -2%
COc1ccc2nc(C)cc(SCC(=O)NNC(=O)COc3cccc4ccccc34)c2c1 | 4 | 1% | 1 | 7% | 2%

Screening data: PubChem BioAssay, National Center for Advancing Translational Sciences (NCATS)
